Results published in PubChem BioAssay (NCATS).
Inconclusive results are not listed. Entries that show only a call come without a potency. A number with no mark means an inactive call. The source made the active and inactive calls. The call rests on the fitted dose curve; in most records, active means well fitted cell-killing curve with a large enough effect; inconclusive means small, poorly fitted or top-dose-only effect; inactive means flat fitted curve, though single readings scatter.

Experiment: qHTS of pediatric cancer cell lines to identify multiple opportunities for drug repurposing: Primary screen for DAOY cells (AID 1347090); further: nearly all actives have a fitted effect of over 55% in size
Conditions: DAOY medulloblastoma viability, CellTiter-Glo luminescence, 48 h; series mostly up to 46 µM
From the text: Drug repurposing or repositioning has been offered as a strategy for drug development in oncology programs. This approach has special potential for childhood cancers and other rare or orphan diseases, where the expected return on new drug development has been a disincentive to pharmaceuticals.
In this project we exploit the poly-pharmacology of drugs to discover new indications via phenotypic screening of a panel of 19 well-characterized cell lines derived from solid tumors seen in children and adolescents. The goal is to identify approved drugs with previously unrecognized anticancer properties that has the potential to reveal new mechanisms and biological processes involved in carcinogenesis or drug resistance. We employed a titration-based paradigm (quantitative high-throughput screening or qHTS), where all compounds were tested at multiple concentrations for their effect on cell viability. Concentration-response curves (CRCs) were derived directly from the primary screen, and both potency and efficacy values were used to identify compounds with robust bioactivity profiles. We screened the NIH Chemical Genomics Center (NCGC) Pharmaceutical Collection (NPC) and Mechanism Interrogation Plate (MIPE) small molecule collections of approved and investigational compounds against these cell lines; and measured metabolically active cells after 48 hours of compound treatment as a proxy for cell viability.
Assay Submitter: Nathalia J. Martinez, National Center for Advancing Translational Sciences, National Institutes of Health, Rockville, MD, USA; email: natalia.martinez@nih.gov
[1] Shen, M et al. Quantitative high-throughput phenotypic screening of pediatric cancer cell lines identifies multiple opportunities for drug repurposing. Oncotarget 2017 Dec 19;9(4):4758-4772. PMID 29435139.
The cells were obtained from University of North Carolina (UNC), Pediatric Preclinical Testing Program (PPT), and Coriell Institute (CI).
qHTS cell viability assay:
Cells were assayed in growth media at a density of 500-1,000 cells/well. Five microliters of cells were dispensed into 1,536-well, white, solid-bottom, TC-treated plates (Greiner Bio One) using a multidrop dispenser and incubated at 37 degrees C, 5% CO2, under a humidified atmosphere for 5 hours. Twenty-three nanoliters of compounds and controls (neutral control DMSO or positive control bortezomib at final concentration of 2.3 µM) were subsequently transferred by Kalypsys pintool. For primary screens, the MIPE collection was tested at 11-point dilutions (final concentrations range from 0.78 nM to 46 µM) and the NPC collection at 8-point dilutions (final concentrations range from 0.59 nM to 46 µM). Compounds tested in follow-up screens were assayed at 11-point dilutions. Cells were incubated for 48 hours, followed by addition of 3 uL of CellTiter-Glo (Promega). After a 15 min incubation at room temperature, samples were analyzed for luminescence intensity using a ViewLux High-throughput CCD imager equipped with clear filters.

Compound | Potency | activity change, negative = cytotoxic
c1ccc(CN(CC2=NCCN2)c2ccccc2)cc1 | inactive | –
NCCNCCNCCNCCN | – | -7.74% [at 9.22 µM]
CN1CCC[C@@H]1Cc1c[nH]c2ccc(CCS(=O)(=O)c3ccccc3)cc12 | inactive | –
NC1CCN(c2cccc(Cl)n2)CC1 | inactive | –
C[C@@H]1C[C@H]2[C@@H]3C[C@H](F)C4=CC(=O)C=C[C@]4(C)[C@@]3(F)[C@@H](O)C[C@]2(C)[C@@]1(O)C(=O)CO | inactive | –
NCC(=O)CCC(=O)O | inactive | –
Cc1c(Cl)cccc1Nc1ccccc1C(=O)O | inactive | –
CN1CCOC(c2ccccc2)c2ccccc2C1 (stereo not given) | inactive | –
COc1cc(C)c(Cc2cnc(N)nc2N)cc1OC | inactive | –
CCCCOc1cc(C(=O)OCCN(CC)CC)ccc1N | inactive | –
COc1ccc2c(c1)C(=O)N(CCc1ccc(S(=O)(=O)NC(=O)NC3CCCCC3)cc1)C(=O)C2(C)C | inactive | –
Cc1ccc(C(C)C)cc2c(C)ccc1-2 | inactive | –
CN(C)CCN(Cc1ccccc1)c1ccccn1 | inactive | –
O=C1O[C@H](CO)[C@@H](O)[C@H](O)[C@H]1O | inactive | –
C=Cc1c(C)c2cc3[nH]c(cc4nc(cc5nc(cc1[nH]2)C(C)=C5CCC(=O)O)C(CCC(=O)O)=C4C)c(C)c3C=C | inactive | –
CN1CCCCC1CCN1c2ccccc2Sc2ccc(S(C)=O)cc21 (stereo not given) | inactive | –
CCC(=O)c1ccc(O)cc1 | inactive | –
Nc1ccc(S(=O)(=O)Nc2ccc(Cl)nn2)cc1 | inactive | –
CCOc1ccc2ccccc2c1C(=O)N[C@@H]1C(=O)N2[C@@H]1SC(C)(C)[C@@H]2C(=O)O | inactive | –
CCCCN(CCCC)CCCOC(=O)c1ccc(N)cc1 | inactive | –

Compound | Potency | activity change, negative = cytotoxic
CC1(C)[C@@H]2CC[C@@]1(C)C(=O)C2 | inactive | –
CC(CN1c2ccccc2Sc2ccccc21)N(C)C (stereo not given) | inactive | –
CN(C)CC[C@@H](c1ccc(Cl)cc1)c1ccccn1 | inactive | –
O=C(O)COc1nn(Cc2ccccc2)c2ccccc12 | inactive | –
NS(=O)(=O)c1cc2c(cc1C(F)(F)F)NC(Cc1ccccc1)NS2(=O)=O (stereo not given) | inactive | –
Nc1nc2c(ncn2CCC(CO)CO)c(=O)[nH]1 | inactive | –
NC(N)=NCCC[C@H](N)C(=O)O | – | -2.71% [at 4.84 µM]
C[C@]12C[C@H](O)[C@H]3[C@@H](CCC4=CC(=O)CC[C@@]43C)[C@@H]1CC[C@@H]2C(=O)CO | inactive | –
CC1(C)S[C@@H]2[C@H](NC(=O)Cc3ccccc3)C(=O)N2[C@H]1C(=O)O (tested in a mixture with another compound) | inactive | –
Nc1ccc(S(=O)(=O)NC(=O)c2ccccc2)cc1 | inactive | –
c1ccc2c(CC3=NCCN3)cccc2c1 | inactive | –
CCCc1c(OCCCCc2nn[nH]n2)ccc(C(C)=O)c1O | inactive | –
[O-][n+]1cccc(CO)c1 | inactive | –
CNC(=O)Oc1ccc2c(c1)[C@]1(C)CCN(C)[C@@H]1N2C | inactive | –
CCOC(=O)c1ccc(O)cc1 | inactive | –
O=C1NC(=O)[C@@]2(CCOc3ccc(F)cc32)N1 | inactive | –
CN(N=O)C(=O)N[C@@H]1[C@@H](O)[C@H](O)[C@@H](CO)O[C@@H]1O | inactive | –
O=c1[nH]c(=O)c2[nH]c(=O)[nH]c2[nH]1 | – | -3.8% [at 9.22 µM]
COc1cc2[nH]c(=O)[nH]c(=O)c2cc1OC | inactive | –
CCCCC/C(C=O)=C\c1ccccc1 | inactive | –
